Structures are written as SMILES. Results filed as inconclusive are left out. A call without a number means that no potency is given here. Active and inactive are the calls of the source. The call rests on the fitted dose curve; in most records, active means well fitted inhibition curve with a large enough effect; inconclusive means small, poorly fitted or top-dose-only effect, or effect the other way; inactive means flat fitted curve, though single readings scatter.
Potency means the concentration at half of the fitted maximal effect.

Chain of Menin (Homo sapiens) (O00255 whole entry, looked up): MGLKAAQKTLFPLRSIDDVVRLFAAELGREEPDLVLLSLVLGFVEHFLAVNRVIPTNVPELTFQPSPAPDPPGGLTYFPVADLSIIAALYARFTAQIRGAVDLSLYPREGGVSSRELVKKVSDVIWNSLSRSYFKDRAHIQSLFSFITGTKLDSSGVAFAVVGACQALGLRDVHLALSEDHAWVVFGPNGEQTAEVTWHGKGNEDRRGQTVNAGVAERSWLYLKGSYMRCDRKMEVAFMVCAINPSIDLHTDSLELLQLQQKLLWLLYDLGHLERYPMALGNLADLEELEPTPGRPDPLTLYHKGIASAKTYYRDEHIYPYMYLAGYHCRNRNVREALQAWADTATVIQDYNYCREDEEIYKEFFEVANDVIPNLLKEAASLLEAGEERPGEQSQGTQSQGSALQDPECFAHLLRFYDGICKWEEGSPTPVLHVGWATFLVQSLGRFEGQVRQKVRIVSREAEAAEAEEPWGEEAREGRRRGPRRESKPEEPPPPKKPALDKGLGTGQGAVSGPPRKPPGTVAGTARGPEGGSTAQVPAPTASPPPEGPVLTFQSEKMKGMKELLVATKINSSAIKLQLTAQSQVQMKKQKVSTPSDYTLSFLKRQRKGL

This test has as its target Menin (Homo sapiens) (UniProt O00255). The test is described as follows: Confirmation of Inhibitors Targeting the Menin-MLL Interaction in MLL Related Leukemias: Confirmation in an HTRF (commercial TR-FRET) Assay using His-tagged menin and biotin-labeled MLL peptide. Particulars: His-menin / biotin-MLL peptide binding; series mostly up to 126 µM. In a few lines: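 Compounds were incubated 1 hr at ambient with a preformed His6-menin (200 nM)/biotinylated MLL-w.t. peptide (80 nM) complex in Tris pH 7.5 buffer; anti-His Eu-cryptate (3.5 nM) and SA-XL665 (10 nM) added, TR-FRET read after 1h.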
With `O=C(CC(Sc1ccc(Br)cc1)C(=O)O)c1ccc(F)cc1` (stereo not given), the Potency entry is “inactive”. For the compound `CN(C)[C@H]1C(=O)C(C(=O)NCN2CCCC2)=C(O)[C@]2(O)C(=O)C3=C(O)c4c(O)cccc4[C@](C)(O)[C@H]3C[C@H]12`, the Potency is 70.7 µM (active). With `C[N+]1(CCNC(=O)/C=N/O)CCCCC1`, the Potency result was “inactive”. Regarding `C=C1CCC[C@]2(C)C[C@H]3OC(=O)C(CNCCN(CC)CC)[C@H]3CC12` (stereo not given in full), the Potency entry was “inactive”.

On to `CN(C)CCCOc1ccc2c(c1)Sc1ccccc1CC2=O`, for which the Potency entry is “inactive”. With `CCc1ccc(CNC(=O)CCS(=O)(=O)Cc2ccccc2F)cc1`, the Potency entry is “inactive”. On to `COc1cccc(OC)c1NC(=O)CN1CCN(C)CC1`, for which the Potency result is “inactive”. `CCCCn1c(SCC(=O)NCc2ccc(OC)c(C(=O)O)c2)nc2cc(S(N)(=O)=O)ccc21`: the Potency result was “inactive”.

On to `NC(=O)c1ccc(NC(=O)c2cncn2-c2ccccc2)cc1`, for which the Potency result was “inactive”. Take `COc1ccccc1/C=N/n1c(N)c(S(=O)(=O)c2cccs2)c2nc3ccccc3nc21`: the Potency result is “inactive”. To `Cc1sc2ncnc(NC3CCN(Cc4ccccc4)CC3)c2c1C` belongs 126 µM (active). Take `O=[N+]([O-])CC(c1ccccc1)P(=O)(c1ccccc1)c1ccccc1` (stereo not given): the Potency entry is “inactive”. Regarding `O=C(CC(=O)c1ccccc1)Nc1cc(C(F)(F)F)ccc1Cl`, the Potency result is “inactive”. To `CC(CC(=O)Nc1nc2ccccc2[nH]1)n1ccnc1` (stereo not given) belongs “inactive”; to `O=C(Nc1cccn(Cc2c(Cl)cccc2Cl)c1=O)c1c(Cl)cccc1Cl`, “inactive”; to `C/C(=N\Nc1ccc(Cl)c(C(=O)O)c1)c1ccc[nH]1`, “inactive”. To `NC(=O)[C@@H]1CCCNc2c(I)cc([N+](=O)[O-])cc2C(=O)N[C@@H](CCCN=C(N)N)C(=O)N[C@@H](CCCN=C(N)N)C(=O)N1` belongs “inactive”; to `O=C(CCC1CCCCC1)NCCN1C2=NC[C@H](Cc3ccc(O)cc3)N2C[C@H]1Cc1ccc(O)cc1`, “inactive”; to `Cc1ccc2nc(-c3ccc(NC(=O)COC(=O)c4ccc(Br)o4)cc3)sc2c1`, “inactive”. Take `COc1cc(O)c(C(=O)c2ccccc2)cc1O`: the Potency result is “inactive”.

As to `Cc1ccc(F)c(C2C3C=CCC(C)C3C(=O)N2Cc2ccccc2)c1` (stereo not given), the Potency result is “inactive”. For the compound `COC(=O)COc1ccc(C(C2C(=O)CC(C)(C)CC2=O)C2C(=O)CC(C)(C)CC2=O)cc1`, the Potency result was “inactive”. Regarding `COc1ccccc1NS(=O)(=O)c1cc(N2Cc3ccccc3C2=N)ccc1N1CCOCC1`, the Potency is 89.1 µM (active). On to `CCN(CC)c1nc(-c2ccc(C(=O)NN)cc2)nc(-c2ccc(C(=O)NN)cc2)n1`, for which the Potency result was “inactive”. To `COc1cc(SC)ccc1C(=O)Nc1cccc(C2OCCCO2)c1` belongs “inactive”; to `CC(=O)N1CCCc2cc(S(=O)(=O)N3CCCC(C(=O)N4CCN(c5ccccc5)CC4)C3)ccc21` (stereo not given), “inactive”. For the compound `CCc1ccccc1NC(=O)COc1cccc(-n2cnnn2)c1`, the Potency result is “inactive”. As to `COc1ccc(C2=C(CN(C)C)C(c3ccccc3)c3ccccc3O2)cc1` (stereo not given), the Potency result is “inactive”. Take `CCCC(=O)NC(c1ccccc1Cl)c1ccc2cccnc2c1O` (stereo not given): the Potency result was “inactive”. As for `CCc1cc2c(N3CCN(c4nnc(CC)s4)CC3)ncnc2s1`, the Potency is 25.1 µM (active). `COCCNC(=O)C(OC(=O)c1nsc(Cl)c1Cl)C(C)C` (stereo not given): the Potency result is “inactive”. In the case of `Cc1ccccc1-c1n[nH]c(=S)n1C`, the Potency entry is “inactive”. To `CCOc1ccc(-c2nn(-c3ccccc3)cc2/C=C2\SC(N)=NC2=O)cc1C` belongs “inactive”. To `Cc1ccc(C(=O)Sc2cccccc2=O)cc1` belongs “inactive”; to `O=C(NC(=S)N1CCCc2ccccc21)c1ccc([N+](=O)[O-])cc1`, “inactive”.

(Values after PubChem BioAssay AID2778 (National Center for Advancing Translational Sciences (NCATS), 2010).)
